Compound activity as filed in PubChem.
Compounds with a hit are over-represented: about 1.6% of the library has one in this group of screens.
KCNQ2 enhance: enhances the rat KCNQ2 potassium channel; CHO-K1 KCNQ2, FluxOR thallium flux fluorescence; hits give high values; 0.54% of 310,000 active; O88943; B-score at 10 µM;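 active means fluorescence ratio B-score at least 3 SD of library B-scores, with initial fluorescence B-score within 3 of them, cut at about 5.3 in these data; same plate scores as AID 2156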;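 further: B-score of peak minus minimum over baseline fluorescence ratio after K+ and Tl+ stimulus; positive B-score means potentiation of KCNQ2 with more thallium influx and brighter signal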
KCNQ2 block: blocks the rat KCNQ2 potassium channel | O88943 | CHO-K1 KCNQ2, FluxOR thallium flux, 20 min; hits give low values | B-score at 10 µM | 1.1% of 310,000 active;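 active means fluorescence ratio B-score at most minus 3 library SDs, with starting brightness B-score within 2 library SDs, cut at about -5.5 in these data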
Kir21 confirm: confirmation of mouse Kir2.1 potassium channel inhibitors | Tl flux remaining, % of negative control (hits give low values), % at 10 µM | shares compounds with KCNQ2 enhance | Kir2.1-expressing cells, FluxOR thallium flux fluorescence; hits give low values | 41% of 2,300 active | AID 2032;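 active means Primary-screen hit whose thallium flux fell at least 3 control SD below untreated wells in both duplicates, with normal baseline fluorescence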;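 further: 0% = blank wells without stimulus and 100% = stimulated no-compound controls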
HEK293 ctr: parental HEK293 activity in Kir2.1 inhibitor counter-screen; shares compounds with KCNQ2 enhance; parental HEK293 cells, FluxOR thallium flux fluorescence; 0% = unstimulated blank wells; FluxOR signal as % of negative control (100 = no effect), % at 10 µM; 19% of 2,300 active; AID 2105;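 active means dye signal at least 3 control SD above or below untreated wells in both duplicates, raw fluorescence within 3, either direction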;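 further: percent is based on the flux ratio of peak minus minimum fluorescence over baseline F0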
CHO-K1 ctr: alters thallium flux in parental CHO-K1 cells, KCNQ2 counter-screen; activity increase over 3SD of controls, % at 10 µM; shares compounds with KCNQ2 enhance; 43% of 1,200 active; FluxOR thallium flux fluorescence; zero = vehicle mean+3SD, 100% = vehicle-minus-blank window;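 active means signal rise of at least 3 SD above the untreated control mean, in both duplicate wells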;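 further: counter screen of KCNQ2 potentiator hits so any rise reflects channel-independent effects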
KCNQ1 sel pot: human KCNQ1 counter-target activity of KCNQ2 potentiators | shares compounds with KCNQ2 enhance | CHO KCNQ1 stable, FluxOR thallium flux fluorescence; beyond 3SD, as % of vehicle-control signal | activation over 3SD threshold, % at 10 µM | 28% of 1,200 active | AID 2283;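 active means fluorescence ratio rise of at least 3 SD of vehicle wells above their mean, in both replicate wells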;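 further: 0% = vehicle mean plus 3 SD and 100% = vehicle minus unstimulated blank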
KCNQ2 pot confirm: confirmation of rat KCNQ2 potassium channel potentiators; shares compounds with KCNQ2 enhance; CHO-KCNQ2 cells, FluxOR thallium flux fluorescence; potentiation, less the hit threshold, % at 10 µM; 68% of 1,200 active;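 active means fluorescence ratio rising 3 SD or more over the vehicle control mean in both replicates, plus primary screen hit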;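 further: peak minus minimum thallium fluorescence divided by baseline after K/Tl stimulus; 0% = vehicle mean plus 3 SD and 100% = vehicle minus unstimulated blank difference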
Kir2-1 sel: tests whether KCNQ2 potentiators also affect mouse Kir2.1. shares compounds with KCNQ2 enhance. HEK293 Kir2.1, FluxOR thallium flux fluorescence. activity over 3SD threshold, % at 10 µM. 2% of 1,200 active. AID 2345;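 active means fluorescence ratio rise of at least 3 SD above the vehicle-control mean, seen in both replicates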;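 further: 0% = vehicle mean plus 3 SD and 100% = vehicle minus no-stimulus blank window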
KCNQ2 W236L pot: rat KCNQ2 W236L mutant potentiation by KCNQ2 potentiators | shares compounds with KCNQ2 enhance | 10% of 940 active | CHO KCNQ2-W236L, automated patch clamp current | current increase over 3SD of negative controls (%), hits give high values, % at 25 µM;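 active means current increase at least 3 SD of the untreated controls above them in both duplicate recordings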
Target sequence (O88943 whole entry W236L, looked up): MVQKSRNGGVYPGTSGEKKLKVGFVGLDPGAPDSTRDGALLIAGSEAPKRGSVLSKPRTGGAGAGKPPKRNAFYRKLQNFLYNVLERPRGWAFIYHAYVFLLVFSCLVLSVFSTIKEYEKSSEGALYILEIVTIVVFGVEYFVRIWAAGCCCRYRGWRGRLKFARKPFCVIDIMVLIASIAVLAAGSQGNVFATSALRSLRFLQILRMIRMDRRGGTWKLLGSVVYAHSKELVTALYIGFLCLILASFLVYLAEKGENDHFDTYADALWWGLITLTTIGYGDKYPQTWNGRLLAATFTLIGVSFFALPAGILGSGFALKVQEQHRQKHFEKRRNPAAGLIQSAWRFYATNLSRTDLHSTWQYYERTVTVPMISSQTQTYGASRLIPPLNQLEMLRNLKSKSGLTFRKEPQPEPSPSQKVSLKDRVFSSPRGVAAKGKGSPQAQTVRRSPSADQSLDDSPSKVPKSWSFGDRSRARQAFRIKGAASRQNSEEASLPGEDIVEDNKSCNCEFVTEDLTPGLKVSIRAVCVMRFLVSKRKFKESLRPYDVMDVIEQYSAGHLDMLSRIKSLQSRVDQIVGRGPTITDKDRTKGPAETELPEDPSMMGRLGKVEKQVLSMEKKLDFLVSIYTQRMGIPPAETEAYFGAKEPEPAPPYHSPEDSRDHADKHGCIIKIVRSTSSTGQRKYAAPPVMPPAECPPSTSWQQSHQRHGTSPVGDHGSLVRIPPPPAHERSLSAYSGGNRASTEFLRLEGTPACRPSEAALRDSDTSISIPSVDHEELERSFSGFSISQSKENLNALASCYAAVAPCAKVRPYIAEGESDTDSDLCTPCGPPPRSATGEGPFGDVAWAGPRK
Numbers without * were called inactive; i = inactive; nt = no result given; ! = not confirmed by another sample.

SMILES | KCNQ2 enhance | KCNQ2 block | Kir21 confirm | HEK293 ctr | others
CCN=C(NCC)SC1CC(=O)N(c2ccccc2)C1=O (configuration not stated) | nt | i | nt | nt
CCc1ccc(C(=O)NNC(=O)C2CSC3(C)CCC(=O)N23)cc1 (configuration not stated) | nt | i | nt | nt
CC(C)Cc1nc(N2CCN(C(=O)c3ccco3)CC2)c(C#N)c2c1CCC2 | nt | i | nt | nt
CS(=O)(=O)c1ccc(Cl)c(NC(=O)Cc2c(F)cccc2Cl)c1 | nt | i | nt | nt
CC(C)(C)C(=O)CSc1ncccn1 | nt | i | nt | nt
CCCNc1cc(=S)nc(N)[nH]1 | 0.72 | i | nt | nt
COc1ccc(NC(=O)C(=O)N2N=C3CCCCC3C2(O)C(F)(F)F)cc1 (configuration not stated) | 0.33 | i | nt | nt
CCC(C)[C@H](NC(=O)Nc1ccccc1F)C(=O)O (some centres not stated) | 1.02 | i | nt | nt
N#Cc1nc(Cc2cccc3ccccc23)oc1NCCCN1CCOCC1 | nt | i | 52.0%* | i
CC1=CC(C)(C)NC(=S)N1c1ccc(C)c(C)c1 | 0.02 | i | nt | nt
CCCOc1ccc(OCCOCCN2CCc3ccccc3C2)cc1 | 0.21 | i | 60.5%* | i
CC1CC(C)CN(CCCNC(=O)c2ccc3c(c2)N(Cc2ccccc2)C(=O)c2ccccc2S3=O)C1 (configuration not stated) | nt | i | nt | nt
COc1ccc(-c2cccc(NC(=O)COc3ccc(Cl)cc3)c2)nn1 | 0.58 | i | nt | nt
OCC1(Cc2cccc(Cl)c2)CCCN(Cc2ccc(F)c(F)c2)C1 (configuration not stated) | nt | i | nt | nt
Cc1ccc(C(=O)NNc2cc(N3CCCC3)nc(N3CCCC3)n2)cc1 | 10.1* | i | i | i | CHO-K1 ctr=95.5*;KCNQ1 sel pot=-16.4;KCNQ2 pot confirm=39.1*;Kir2-1 sel=-38.0;KCNQ2 W236L pot=i
COc1cc(OC)c(C(=O)OC(C)C(=O)Nc2cccc(C(F)(F)F)c2)cc1OC (configuration not stated) | 0.01 | i | nt | nt
COc1ccccc1NC(=O)c1nn(C)c(C(=O)Nc2ccccc2OC)c1[N+](=O)[O-] | nt | i | nt | nt
Cc1ccc(CNc2nc3ccccc3n2C)cc1 | nt | i | 36.0%* | i
Fc1ccc(CNCCC(Cc2ccccc2)c2ccco2)cc1 (configuration not stated) | nt | i | 17.5%* | 70.5%*
O=C(COc1ccc(Cl)cc1)NNC(=O)c1ccc2c(=O)n3c(nc2c1)CCC3 | 0.23 | i | nt | nt
COc1ccc(NC(=O)C(c2ccc(OC)cc2)N(C)C(=O)c2cnccn2)cc1 (configuration not stated) | 6.44* | i | i | i | CHO-K1 ctr=0.6*;KCNQ1 sel pot=-24.9;KCNQ2 pot confirm=24.4*;Kir2-1 sel=-27.9;KCNQ2 W236L pot=i
CSC(=S)N/N=C/c1ccc(N(C)C)cc1 | 1.25 | i | nt | nt
O=C(COc1ccc2cc(Br)ccc2c1Br)N1CCOCC1 | 9.51* | i | i | i | CHO-K1 ctr=42.4*;KCNQ1 sel pot=-4.6;KCNQ2 pot confirm=8.8*;Kir2-1 sel=-43.8;KCNQ2 W236L pot=i
Cc1cc(Cl)c(S(=O)(=O)N2CCSCC2)cc1OCC(=O)NC1CCCCC1 | 32.3* | i | i | 126.0%* | CHO-K1 ctr=6.8*;KCNQ1 sel pot=-17.3;KCNQ2 pot confirm=121.7*;Kir2-1 sel=-26.3;KCNQ2 W236L pot=i
COc1cccc(CN(C)C(=O)c2cc(-c3ccc(F)cc3)nc3ccccc23)c1 | nt | i | nt | nt
SMILES | KCNQ2 enhance | KCNQ2 block | Kir21 confirm | HEK293 ctr | others
Cc1[nH]n(-c2ccccc2)c(=O)c1S(=O)(=O)c1ccccc1 | nt | i | 28.5%* | i
O=S(=O)(N1CCCCC1)N1CCN(CC(O)COc2ccc3cc(Br)ccc3c2)CC1 (configuration not stated) | 1.15 | i | nt | nt
Cc1cccc(Nc2c3c(nc4ccccc24)CCC3)c1 | nt | i | 31.0%* | i
COc1ccc(CNC(=O)c2sc3nc4c(c(C(F)(F)F)c3c2N)CCC4)cc1 | nt | i | nt | nt
COc1ccc(C(=O)NNC(=O)Cc2ccc([N+](=O)[O-])cc2)cc1 | 0.47 | i | nt | nt
COc1ccc(C(CNC(=O)C(C)Oc2ccc(Br)cc2)N2CCOCC2)cc1 (configuration not stated) | nt | i | nt | nt
CCOC(=O)c1cnc(-c2ccccc2)nc1C(F)(F)F | nt | i | nt | nt
CC(=O)NC12CC3CC(C1)CC(C(=O)N1CCN(c4ncccn4)CC1)(C3)C2 | 1.12 | i | nt | nt
CCN(c1ccc(OC)cc1)S(=O)(=O)c1ccc2c(c1)NC(=O)CS2 | nt | i | nt | nt
COCCn1c(C)cc(/C=C(\C#N)C(=O)OC(C)C(=O)Nc2ccc(NC(C)=O)cc2)c1C (configuration not stated) | 0.07 | i | nt | nt
Cc1cccc(CS(=O)(=O)c2ncc(Cl)c(C(=O)Nc3nnc(C(C)C)s3)n2)c1 | 13.4* | i | nt | nt | CHO-K1 ctr=-9.5;KCNQ1 sel pot=-5.7;KCNQ2 pot confirm=98.7*;Kir2-1 sel=-64.2;KCNQ2 W236L pot=49.0%*
CCCCn1c(N)c(N(CC(C)C)C(=O)c2ccc(S(=O)(=O)N3CCC(C)CC3)cc2)c(=O)[nH]c1=O | nt | i | nt | nt
O=C(NC1CC(=O)N(c2ccc3c(c2)OCCO3)C1)N1CCC(O)CC1 (configuration not stated) | 0.14 | i | nt | nt
CCOC(=O)C(NS(=O)(=O)c1ccc(Br)cc1)C(C)C (configuration not stated) | 0.59 | i | 42.5%* | i
CCCn1nnnc1COc1ccc(C(N)=O)cc1 | 0.89 | i | nt | nt
C1CCC(C(CC2CCCCN2)C2CCCCC2)CC1 (configuration not stated) | nt | i | 28.5%* | 71.5%*
Cc1nnnn1/C(=C\c1ccccc1)C(=O)OCC(=O)Nc1ccc(Cl)cc1F | nt | i | i | i
CC(=O)Nc1ccc(NC(=O)c2ccccc2N(C)S(=O)(=O)c2ccc(C)cc2)cc1 | 0.02 | i | nt | nt
COc1ccc(Cl)c(N2CCN(CCCNC(=O)Nc3ccc(C)cc3)CC2)c1 | nt | i | 69.5%* | i
COc1ccccc1N1CCN(C(=O)NCc2cccc(C(F)(F)F)c2)CC1 | 6.99* | i | i | i | CHO-K1 ctr=-1.6;KCNQ1 sel pot=-9.7;KCNQ2 pot confirm=-4.7;Kir2-1 sel=-15.8;KCNQ2 W236L pot=i
O=C(NC1CC2CCCC(C1)N2C(=S)Nc1ccccc1)C1CC1 (configuration not stated) | 0.83 | i | nt | nt
C=CCN1C(=O)c2ccccc2NC1c1ccc(Br)s1 (configuration not stated) | 1.22 | i | nt | nt
c1ccc2c(c1)OC(CCCN1CCCCC1)c1ccccc1S2 (configuration not stated) | nt | i | 49.0%* | i
COc1ccc(OC)c(NC(=O)CN(C)CC(=O)Nc2ccccc2Br)c1 | nt | i | nt | nt
O=C(NNC1=C(C(=O)C(F)(F)F)CCC1)c1ccc(Br)cc1 | 4.77 | i | nt | nt
CCOc1ccc(-c2nc(C#N)c(N3CCOCC3)o2)cc1 | 1.41 | i | nt | nt
Cn1c(=O)c2c(nc(CN3CCN(C(c4ccccc4)c4ccccc4)CC3)n2CCCO)n(C)c1=O | nt | i | nt | nt
CC1(C)C(C=C(Cl)Cl)C1C(=O)Nc1ccc(S(=O)(=O)Nc2ncccn2)cc1 (configuration not stated) | 1.14 | i | nt | nt
O=S(=O)(NCCc1ccccn1)c1ccc(F)c(F)c1 | 6.06* | i | i | i | CHO-K1 ctr=3.1*;KCNQ1 sel pot=-13.8;KCNQ2 pot confirm=-6.6;Kir2-1 sel=-36.1;KCNQ2 W236L pot=i
